Compounds without any hit were thinned out: in the full panel of roughly 83,000, 20% have a hit.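 Each cell line was grown in a 96-well plate and treated with one concentration of compound for 48 hours. Values below 10 were considered active.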 Unmarked numbers belong to inactive results. The source made the active and inactive calls.

This experiment has as its system HL-60(TB) leukemia. In words: NCI-60 one-dose screen, 48 h (100 = growth as untreated, 0 = no growth, -100 = all killed). As to conditions: 10 µM unless noted.
Take `COc1ccc(CCNC2=CC(=O)CCC2)cc1OC`: the growth was 69.4%.

As for `O=c1cc(/C(=C2/C=CC=N2)c2ccc[nH]2)c2cc(Cl)ccc2o1`, the growth was 85.2%.

For the molecule `NC(=O)c1noc(C(=O)c2ccccc2)c1N`, the growth was 93.7%.

In the case of `COc1cc(C(=O)c2cnc(-c3cccc4[nH]ccc34)[nH]2)cc(OC)c1OC`, the growth was -28.6% (active).

For `CCN1C(=O)N(CC)C2C1NN=c1s/c(=C3\C(=O)N(C)c4ccccc43)c(=O)n12` (stereo not given), the growth is -13% (active).

In the case of `COc1ccc2nc3ccccc3c(NCc3ccc(F)cc3)c2c1`, the growth is -34.6% (active).

For `COc1ccc2[nH]cc(-c3nonc3-c3c[nH]c4ccc(Br)cc34)c2c1`, the growth is 76.1%.

Turning to `N#CC1=C(N2CCOCC2)NC2c3ccccc3Sc3ccccc3N2C1=N` (stereo not given), the growth was 89.8%.

For the molecule `COc1cccc(-c2nc(-c3ccc(NC(=O)OC(C)C)cc3)[nH]c2-c2ccnc(Br)c2)c1`, the growth is -39.9% (active).

Take `CNC(=O)c1cc(Oc2cccc3nc(Nc4ccc(F)c(Cl)c4)ccc23)ccn1`: the growth is 31.1%.

For `O=C(CCl)Oc1ccc(-c2ccccc2)c(Br)c1`, the growth is 105%.

With `COc1cc2c(cc1OCCCN1CCN(CCCOc3cc4c(cc3OC)C(=O)N3CCC[C@H]3C=N4)CC1)C=CC(C)(C)O2`, the growth is 10.2%.

`COc1cc2c(cc1OC)C(Sc1ccc(SC)cc1)c1c(nc(N)c(C#N)c1N)O2` (stereo not given): the growth was -52.9% (active).

Take `C=C1CCC2C3(C)COC(c4ccc(OC)cc4Br)OC3CCC2(C)C1/C=C/C1=CCOC1=O` (stereo not given): the growth was 31.8%.

With `Cc1ccc(S(=O)(=O)N2CCN(C(=O)CSc3nc4ccc(C)cc4[nH]3)CC2)cc1`, the growth is -1.47% (active).
